Screens (PubChem BioAssay)
Tg IFNy HTS – blocks Toxoplasma gondii growth in the presence of IFN-gamma | Toxoplasma gondii growth in IFN-gamma-treated host cells; active compounds read low | activity change, negative = inhibition, % (no concentration beside the values) | 3.8% of 69,000 active; in the data active = activity change below about -70%, passing the limit was not always enough;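 also: host cells are HeLa cells infected with Toxoplasma gondii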
Starred values were filed as active, the others as inactive; ! = not active in a repeat. Only a selection was taken, and hits are over-represented in it overall.

SMILES | Tg IFNy HTS
COC[C@@H]1CN(C)C(=O)[C@H]2CCN(S(=O)(=O)N(C)C)CC[C@@H]12 | -7.1
Cc1ccc(C(=O)Nc2c(C(=O)NCc3cccnc3)[nH]c3ccc(C)cc23)cc1 | 12.3
O=C(C1CCN(c2cncnc2N2CCOCC2)CC1)N1CCC(N2CCCCC2)CC1 | 56.1
CCC1=C[C@@H]2CN(C1)Cc1c([nH]c3ccccc13)[C@@](C(=O)OC)(c1cc3c(cc1OC)N(C)[C@H]1[C@@](O)(C(=O)OC)[C@H](OC(C)=O)[C@]4(CC)C=CCN5CC[C@]31[C@@H]54)C2 | -73.6*
CSc1scc(NS(=O)(=O)c2ccc(Cl)cc2)c1S(=O)(=O)C(C)C | -46.5
COc1ccccc1-c1nc(Cc2noc(-c3ccccc3F)n2)c(C)o1 | -78.8*
CCN1Cc2ccccc2CC1C(=O)O (centres undefined) | 2.2
CCOC(=O)c1nc(Nc2cccc(OC)c2)c2ccccc2n1 | -4.5
Cc1ccc(-c2cc(O)c3c(c2)CN(C(=O)CCCn2cncn2)CCO3)cc1 | -75.7*
Cc1nc(N2CCN(c3ccccc3)CC2)nc2c1C(=O)CC(c1ccccc1F)C2 (centres undefined) | -24.6
CCOc1ccc(-c2nc(Cn3nnc(C(=O)Nc4cc(F)ccc4C)c3C)c(C)o2)cc1 | 73.0
Fc1ccc(C2CCNCC2COc2ccc3c(c2)OCO3)cc1 (centres undefined) | -75.2*
COCCN1C(=O)CCc2cc(NS(=O)(=O)c3ccc(Br)cc3)ccc21 | 6.7
C[C@@H]1CCCCO[C@@H](CN(C)S(=O)(=O)c2ccc(Cl)cc2)[C@H](C)CN([C@@H](C)CO)C(=O)c2cc(NC(=O)Nc3ccc(C(F)(F)F)cc3)ccc2O1 | -40.1
COc1ccc(S(=O)(=O)Nc2ccc3c(c2)C(=O)N([C@@H](C)CO)C[C@@H](C)[C@H](CN(C)C(=O)Nc2c(C)noc2C)OCCCC[C@H](C)O3)cc1 | -1.8
CCOc1ccc(C(=O)NCCc2sc(-c3ccc(OC)cc3)nc2C)cc1 | 77.5
Cc1ccccc1-c1cn[nH]c1C1CCN(C(=O)c2c[nH]c(=O)[nH]2)CC1 | -57.3
COC(=O)CSc1nc2ccccc2n1Cc1c(F)cccc1Cl | 5.6
COc1ccc(-c2nc3c(s2)CN(S(=O)(=O)c2cccc(C)c2)CC3)cc1OC | -88.8*
COCC1c2nnn(CC3CC3)c2CCN1Cc1cc(C)on1 (centres undefined) | -4.5
COc1cccc(NC(=O)Nc2ccc3c(c2)C(=O)N(C)C[C@@H](OC)[C@@H](C)CN[C@@H](C)CO3)c1 | -66.6
CCC(CC)n1ncc(C)c1NC(=O)Cc1ccc(-n2nnnc2C)cc1 | -26.8
CCC1(O)CC2CN(CCc3c([nH]c4ccccc34)C(C(=O)OC)(c3cc4c(cc3OC)N(C)C3C(O)(C(=O)OC)C(C(=O)OC)C5(CC)C=CCN6CCC43C65)C2)C1 (centres undefined) | -86.3*
N#CCC(=O)N1N=C(C2CCCCC2)CC1(O)C(F)(F)F (centres undefined) | -41.3
C[C@@H]1C[C@@H]2CN(C(=O)N3CCCC3)C[C@@H]2O1 | -2.2
SMILES | Tg IFNy HTS
COc1ccc(S(=O)(=O)N(C)C[C@H]2OCCCC[C@H](C)Oc3ccc(NC(=O)Cc4ccccc4)cc3C(=O)N([C@H](C)CO)C[C@H]2C)cc1 | -48.5
N[C@@H]1c2ccccc2C2(CCN(C(=O)Cc3ccc4c(c3)OCO4)CC2)[C@H]1O | 2.1
NC(=O)N/N=C/c1ccc([N+](=O)[O-])o1 | -72.5*!
CS(=O)(=O)N1CCC2O[C@@H](COc3cccnc3)CCC21 (some centres undefined) | 85.6
Cc1c(-c2ccccc2)n(-c2ccccc2)c2ccccc12 | -90.2*
Nc1sc2c(c1C(=O)NCc1ccccc1)CCCC2 | -7.4
Cc1cccc(C2=NC3(CCN(CC(=O)Nc4ccc(C)c(F)c4)CC3)NC2=O)c1 | -4.7
CCn1ncc(S(=O)(=O)N2CCOC(C)(C(N)=O)C2)c1C (centres undefined) | -1.2
CC(C)NC(=O)[C@@H]1C[C@H](N)CN1C(=O)[C@H]1CCCO1 | -1.5
O=S(=O)(c1ccc(F)cc1)N1CCCc2ccccc21 | -12.3
COc1ccc(CCNC(=O)C2CCCN2C(=O)Nc2ccc(C)cc2)cc1OC (centres undefined) | 22.7
OCc1ccc(CN(Cc2ccncc2)Cc2ccc(F)cc2)o1 | -7.7
Cc1nn(-c2ccc(F)cc2)c(C)c1CNC(=O)COc1ccc2c(c1)OCO2 | 41.0
c1cncc(COC2CCN(Cc3ccsc3)CC2)c1 | 12.0
CCOc1cccc(C2c3[nH]c4ccccc4c3CCN2C(=O)CCC2CCCC2)c1 (centres undefined) | 125.1
O=C1COC2(CCN(C(=O)c3ccsc3)CC2)CN1CC1CC1 | 6.8
O=c1c(Cl)c(Oc2ccccc2)cnn1-c1ccccc1 | 71.6
CCOc1ccc(-c2nc3c(s2)CN(C(=O)Nc2cc(C)ccc2OC)CC3)cc1 | -104.5*
CCCN1CC(Nc2ncc(C)c(N(C)C)n2)CC1=O (centres undefined) | 3.4
O=C(Cc1ccccc1)Oc1ccc(C(=S)N2CCCCC2)cc1 | 0.8
